The supplement of paper PMC11732987, “Enantioselective OTUD7B fragment discovery through chemoproteomics screening and high-throughput optimisation” (Communications Chemistry, 2025)

What was measured:
Assay in all cases: log2 ratio of Biotin-Ahx-Ub-VS probe labelling (fragment/DMSO); higher = less target engagement (more negative = stronger competition), active = hit call of the paper (q ≤ 0.05, log2 ratio ≤ -1)
Conditions in all cases: compound concentration: 200 uM; treatment time: 3 h
USP42 = molecular target: T1, USP42 (UniProt Q9H9J4)
T1 sequence (whole entry): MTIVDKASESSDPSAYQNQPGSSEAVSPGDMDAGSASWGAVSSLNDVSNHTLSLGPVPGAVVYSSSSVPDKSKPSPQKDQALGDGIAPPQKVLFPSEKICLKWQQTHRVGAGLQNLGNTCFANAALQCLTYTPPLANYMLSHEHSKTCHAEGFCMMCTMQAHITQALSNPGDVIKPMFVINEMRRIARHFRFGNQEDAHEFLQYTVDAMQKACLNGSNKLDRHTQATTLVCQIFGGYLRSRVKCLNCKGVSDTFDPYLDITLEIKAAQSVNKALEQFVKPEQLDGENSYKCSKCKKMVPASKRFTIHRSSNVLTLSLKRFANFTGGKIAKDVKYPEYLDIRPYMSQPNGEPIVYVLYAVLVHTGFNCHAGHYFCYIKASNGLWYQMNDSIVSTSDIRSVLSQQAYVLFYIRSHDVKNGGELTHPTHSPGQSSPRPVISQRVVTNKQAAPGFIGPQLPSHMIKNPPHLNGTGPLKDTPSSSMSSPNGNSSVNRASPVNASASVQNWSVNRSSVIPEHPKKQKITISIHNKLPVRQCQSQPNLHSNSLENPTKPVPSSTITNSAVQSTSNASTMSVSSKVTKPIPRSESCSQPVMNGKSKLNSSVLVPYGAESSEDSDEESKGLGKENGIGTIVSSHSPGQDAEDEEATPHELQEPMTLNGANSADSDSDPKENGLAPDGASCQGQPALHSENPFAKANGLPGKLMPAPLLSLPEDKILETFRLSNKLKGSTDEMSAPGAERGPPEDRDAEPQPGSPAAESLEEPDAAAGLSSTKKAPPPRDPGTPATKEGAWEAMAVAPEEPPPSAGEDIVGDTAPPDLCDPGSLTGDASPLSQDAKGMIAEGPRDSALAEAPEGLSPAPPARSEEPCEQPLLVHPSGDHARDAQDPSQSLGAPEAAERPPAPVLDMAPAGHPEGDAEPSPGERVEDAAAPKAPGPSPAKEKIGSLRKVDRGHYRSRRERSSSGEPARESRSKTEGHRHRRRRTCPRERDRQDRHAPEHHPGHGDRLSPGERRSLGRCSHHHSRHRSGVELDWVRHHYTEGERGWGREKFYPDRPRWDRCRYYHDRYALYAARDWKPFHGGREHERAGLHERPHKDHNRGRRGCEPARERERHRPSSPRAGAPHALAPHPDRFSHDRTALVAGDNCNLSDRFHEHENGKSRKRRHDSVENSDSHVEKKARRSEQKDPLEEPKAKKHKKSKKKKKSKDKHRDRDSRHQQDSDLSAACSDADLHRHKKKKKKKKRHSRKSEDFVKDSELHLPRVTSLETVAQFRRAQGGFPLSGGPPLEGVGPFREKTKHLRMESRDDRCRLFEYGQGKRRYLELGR
How it was run: (§1)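 HEK293T lysate (495 µg per sample, in Tris/CHAPS/IGEPAL buffer with protease inhibitors) was treated in triplicate with fragment at 200 µM or with DMSO for 3 h. It was then treated with Biotin-Ahx-Ub-VS (0.5 µM final) for 1 h. Labelled DUBs were NeutrAvidin-enriched, digested with LysC and trypsin, and run by diaPASEF LC-MS/MS. Spectronaut label-free quantities were global-median-normalised. Values are average log2 ratios fragment/DMSO by unpaired t-test, using proteins with ≥2 unique peptides.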

USP46 = USP46 (UniProt P62068)
How it was run: as §1

USP47 = molecular target: T2, USP47 (UniProt Q96K76)
T2 sequence (whole entry): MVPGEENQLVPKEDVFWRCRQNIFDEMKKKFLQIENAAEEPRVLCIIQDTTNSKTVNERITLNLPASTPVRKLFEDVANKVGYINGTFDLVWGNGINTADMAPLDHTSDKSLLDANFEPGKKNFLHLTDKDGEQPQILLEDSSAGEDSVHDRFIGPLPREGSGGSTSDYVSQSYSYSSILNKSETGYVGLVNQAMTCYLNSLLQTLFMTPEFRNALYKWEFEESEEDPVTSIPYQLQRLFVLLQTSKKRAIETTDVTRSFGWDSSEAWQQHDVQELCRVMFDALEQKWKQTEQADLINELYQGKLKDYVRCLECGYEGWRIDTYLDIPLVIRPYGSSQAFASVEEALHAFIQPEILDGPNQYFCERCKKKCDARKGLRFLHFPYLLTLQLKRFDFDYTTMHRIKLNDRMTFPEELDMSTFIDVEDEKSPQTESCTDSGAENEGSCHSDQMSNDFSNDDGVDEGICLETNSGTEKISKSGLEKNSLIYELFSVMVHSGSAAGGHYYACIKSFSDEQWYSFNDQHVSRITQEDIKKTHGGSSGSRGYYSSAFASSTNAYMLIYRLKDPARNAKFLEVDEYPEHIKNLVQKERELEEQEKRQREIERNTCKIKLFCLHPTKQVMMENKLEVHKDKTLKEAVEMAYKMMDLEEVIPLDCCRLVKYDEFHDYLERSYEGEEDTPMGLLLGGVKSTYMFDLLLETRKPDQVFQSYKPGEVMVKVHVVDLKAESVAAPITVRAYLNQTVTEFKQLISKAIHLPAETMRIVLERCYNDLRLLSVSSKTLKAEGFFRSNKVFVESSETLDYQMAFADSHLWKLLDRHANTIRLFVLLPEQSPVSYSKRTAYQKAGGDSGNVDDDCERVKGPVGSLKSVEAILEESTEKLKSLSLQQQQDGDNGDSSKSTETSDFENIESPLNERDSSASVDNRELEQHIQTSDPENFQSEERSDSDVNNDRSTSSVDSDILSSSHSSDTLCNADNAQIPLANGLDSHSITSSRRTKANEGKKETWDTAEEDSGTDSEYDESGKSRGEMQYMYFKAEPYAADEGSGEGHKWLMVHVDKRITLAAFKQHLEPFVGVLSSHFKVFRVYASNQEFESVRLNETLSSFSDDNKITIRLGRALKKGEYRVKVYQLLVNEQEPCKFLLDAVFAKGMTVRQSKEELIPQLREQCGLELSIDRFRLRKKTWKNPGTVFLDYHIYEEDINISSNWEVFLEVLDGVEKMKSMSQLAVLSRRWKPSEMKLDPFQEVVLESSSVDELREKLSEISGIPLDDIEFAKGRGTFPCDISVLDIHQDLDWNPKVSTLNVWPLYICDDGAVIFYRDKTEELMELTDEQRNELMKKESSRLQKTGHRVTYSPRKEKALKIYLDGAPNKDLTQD
How it was run: as §1

USP48 = molecular target: T3, USP48 (UniProt Q86UV5)
T3 sequence (whole entry): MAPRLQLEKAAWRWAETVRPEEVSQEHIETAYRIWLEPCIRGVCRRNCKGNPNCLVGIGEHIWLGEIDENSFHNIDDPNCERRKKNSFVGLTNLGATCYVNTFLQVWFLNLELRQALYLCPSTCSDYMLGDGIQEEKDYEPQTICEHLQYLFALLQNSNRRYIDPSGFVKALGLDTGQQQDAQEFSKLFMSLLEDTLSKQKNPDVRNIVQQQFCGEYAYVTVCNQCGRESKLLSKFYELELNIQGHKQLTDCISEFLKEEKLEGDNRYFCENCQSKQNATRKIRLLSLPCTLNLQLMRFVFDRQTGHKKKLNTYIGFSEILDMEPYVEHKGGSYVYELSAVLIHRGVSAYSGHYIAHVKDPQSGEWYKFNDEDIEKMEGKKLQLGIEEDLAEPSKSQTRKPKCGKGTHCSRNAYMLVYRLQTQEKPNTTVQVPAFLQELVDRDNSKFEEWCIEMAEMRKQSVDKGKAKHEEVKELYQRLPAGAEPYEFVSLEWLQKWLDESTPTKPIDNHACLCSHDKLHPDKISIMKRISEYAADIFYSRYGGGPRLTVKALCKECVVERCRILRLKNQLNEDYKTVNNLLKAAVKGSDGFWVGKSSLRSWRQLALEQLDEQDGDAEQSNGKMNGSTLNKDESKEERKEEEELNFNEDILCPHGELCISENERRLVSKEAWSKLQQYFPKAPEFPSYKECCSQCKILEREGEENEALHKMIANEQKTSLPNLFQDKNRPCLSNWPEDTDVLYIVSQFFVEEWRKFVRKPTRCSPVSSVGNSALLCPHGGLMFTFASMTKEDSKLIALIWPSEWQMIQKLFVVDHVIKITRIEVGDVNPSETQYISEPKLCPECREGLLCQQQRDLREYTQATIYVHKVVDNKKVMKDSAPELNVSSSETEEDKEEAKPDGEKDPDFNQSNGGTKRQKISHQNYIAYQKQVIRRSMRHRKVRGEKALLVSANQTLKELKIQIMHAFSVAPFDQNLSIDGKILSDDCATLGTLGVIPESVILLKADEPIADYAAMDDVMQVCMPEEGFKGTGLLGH
How it was run: as §1

USP5 = molecular target: T4, USP5 (UniProt P45974)
T4 sequence (whole entry): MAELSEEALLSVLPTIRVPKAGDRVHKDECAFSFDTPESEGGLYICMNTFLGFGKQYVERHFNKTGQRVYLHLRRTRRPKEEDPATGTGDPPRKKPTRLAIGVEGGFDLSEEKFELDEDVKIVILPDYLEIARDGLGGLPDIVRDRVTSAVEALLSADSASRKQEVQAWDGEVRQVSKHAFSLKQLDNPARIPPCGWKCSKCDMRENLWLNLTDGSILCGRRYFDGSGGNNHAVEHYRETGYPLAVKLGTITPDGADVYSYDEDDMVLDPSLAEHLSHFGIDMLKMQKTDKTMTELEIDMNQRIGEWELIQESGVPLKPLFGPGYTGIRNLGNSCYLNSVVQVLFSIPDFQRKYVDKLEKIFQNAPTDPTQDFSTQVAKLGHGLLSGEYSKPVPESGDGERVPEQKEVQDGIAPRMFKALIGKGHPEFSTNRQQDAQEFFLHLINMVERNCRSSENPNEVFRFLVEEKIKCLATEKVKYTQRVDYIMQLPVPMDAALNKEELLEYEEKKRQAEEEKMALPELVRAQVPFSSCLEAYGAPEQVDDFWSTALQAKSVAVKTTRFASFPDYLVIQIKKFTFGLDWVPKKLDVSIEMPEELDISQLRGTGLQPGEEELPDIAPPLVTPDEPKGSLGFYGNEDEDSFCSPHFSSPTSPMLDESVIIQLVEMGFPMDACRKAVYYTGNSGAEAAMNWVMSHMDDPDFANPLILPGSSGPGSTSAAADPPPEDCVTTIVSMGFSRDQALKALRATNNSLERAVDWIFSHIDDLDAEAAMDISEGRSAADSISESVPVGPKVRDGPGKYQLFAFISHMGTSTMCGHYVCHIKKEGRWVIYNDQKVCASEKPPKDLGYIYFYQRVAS
How it was run: as §1

USP54 = USP54 (UniProt Q70EL1)
How it was run: as §1

USP7 = USP7 (UniProt Q93009)
How it was run: as §1

USP8 = molecular target: T5, USP8 (UniProt P40818)
T5 sequence (whole entry): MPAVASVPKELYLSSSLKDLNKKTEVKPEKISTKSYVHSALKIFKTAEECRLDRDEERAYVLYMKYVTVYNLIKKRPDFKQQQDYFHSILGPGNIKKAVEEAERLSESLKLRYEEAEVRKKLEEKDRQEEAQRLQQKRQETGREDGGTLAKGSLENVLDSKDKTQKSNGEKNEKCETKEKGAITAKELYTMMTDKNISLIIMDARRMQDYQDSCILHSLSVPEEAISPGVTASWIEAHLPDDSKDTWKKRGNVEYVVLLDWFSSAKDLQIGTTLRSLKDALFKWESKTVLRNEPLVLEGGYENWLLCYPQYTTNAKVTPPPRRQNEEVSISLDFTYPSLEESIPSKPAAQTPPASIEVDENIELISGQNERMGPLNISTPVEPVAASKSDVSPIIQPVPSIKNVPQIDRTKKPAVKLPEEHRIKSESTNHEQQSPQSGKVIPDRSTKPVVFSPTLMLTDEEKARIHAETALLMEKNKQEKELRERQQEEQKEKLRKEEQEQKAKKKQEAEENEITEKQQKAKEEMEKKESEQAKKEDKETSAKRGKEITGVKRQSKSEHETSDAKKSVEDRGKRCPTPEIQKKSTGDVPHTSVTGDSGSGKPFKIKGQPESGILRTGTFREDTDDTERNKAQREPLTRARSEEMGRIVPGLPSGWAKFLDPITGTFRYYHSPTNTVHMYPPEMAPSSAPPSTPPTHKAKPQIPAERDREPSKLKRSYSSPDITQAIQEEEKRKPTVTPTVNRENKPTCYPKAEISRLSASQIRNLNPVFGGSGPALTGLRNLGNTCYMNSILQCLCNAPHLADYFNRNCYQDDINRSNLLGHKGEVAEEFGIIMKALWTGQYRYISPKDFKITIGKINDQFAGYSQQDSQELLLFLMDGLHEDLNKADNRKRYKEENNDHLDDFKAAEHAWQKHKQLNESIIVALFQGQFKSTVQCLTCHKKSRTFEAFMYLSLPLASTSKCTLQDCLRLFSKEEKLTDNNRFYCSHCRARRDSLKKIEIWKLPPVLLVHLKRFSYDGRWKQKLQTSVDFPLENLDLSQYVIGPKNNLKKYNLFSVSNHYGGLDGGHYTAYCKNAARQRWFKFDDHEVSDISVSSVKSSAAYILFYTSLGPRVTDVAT
How it was run: as §1

USP9X = USP9X (UniProt Q93008)
How it was run: as §1

UniProt O00487 = molecular target: UniProt O00487
How it was run: as §1

Measured: log2 ratio of Biotin-Ahx-Ub-VS probe labelling

Chain of USP54 (Q70EL1 whole entry): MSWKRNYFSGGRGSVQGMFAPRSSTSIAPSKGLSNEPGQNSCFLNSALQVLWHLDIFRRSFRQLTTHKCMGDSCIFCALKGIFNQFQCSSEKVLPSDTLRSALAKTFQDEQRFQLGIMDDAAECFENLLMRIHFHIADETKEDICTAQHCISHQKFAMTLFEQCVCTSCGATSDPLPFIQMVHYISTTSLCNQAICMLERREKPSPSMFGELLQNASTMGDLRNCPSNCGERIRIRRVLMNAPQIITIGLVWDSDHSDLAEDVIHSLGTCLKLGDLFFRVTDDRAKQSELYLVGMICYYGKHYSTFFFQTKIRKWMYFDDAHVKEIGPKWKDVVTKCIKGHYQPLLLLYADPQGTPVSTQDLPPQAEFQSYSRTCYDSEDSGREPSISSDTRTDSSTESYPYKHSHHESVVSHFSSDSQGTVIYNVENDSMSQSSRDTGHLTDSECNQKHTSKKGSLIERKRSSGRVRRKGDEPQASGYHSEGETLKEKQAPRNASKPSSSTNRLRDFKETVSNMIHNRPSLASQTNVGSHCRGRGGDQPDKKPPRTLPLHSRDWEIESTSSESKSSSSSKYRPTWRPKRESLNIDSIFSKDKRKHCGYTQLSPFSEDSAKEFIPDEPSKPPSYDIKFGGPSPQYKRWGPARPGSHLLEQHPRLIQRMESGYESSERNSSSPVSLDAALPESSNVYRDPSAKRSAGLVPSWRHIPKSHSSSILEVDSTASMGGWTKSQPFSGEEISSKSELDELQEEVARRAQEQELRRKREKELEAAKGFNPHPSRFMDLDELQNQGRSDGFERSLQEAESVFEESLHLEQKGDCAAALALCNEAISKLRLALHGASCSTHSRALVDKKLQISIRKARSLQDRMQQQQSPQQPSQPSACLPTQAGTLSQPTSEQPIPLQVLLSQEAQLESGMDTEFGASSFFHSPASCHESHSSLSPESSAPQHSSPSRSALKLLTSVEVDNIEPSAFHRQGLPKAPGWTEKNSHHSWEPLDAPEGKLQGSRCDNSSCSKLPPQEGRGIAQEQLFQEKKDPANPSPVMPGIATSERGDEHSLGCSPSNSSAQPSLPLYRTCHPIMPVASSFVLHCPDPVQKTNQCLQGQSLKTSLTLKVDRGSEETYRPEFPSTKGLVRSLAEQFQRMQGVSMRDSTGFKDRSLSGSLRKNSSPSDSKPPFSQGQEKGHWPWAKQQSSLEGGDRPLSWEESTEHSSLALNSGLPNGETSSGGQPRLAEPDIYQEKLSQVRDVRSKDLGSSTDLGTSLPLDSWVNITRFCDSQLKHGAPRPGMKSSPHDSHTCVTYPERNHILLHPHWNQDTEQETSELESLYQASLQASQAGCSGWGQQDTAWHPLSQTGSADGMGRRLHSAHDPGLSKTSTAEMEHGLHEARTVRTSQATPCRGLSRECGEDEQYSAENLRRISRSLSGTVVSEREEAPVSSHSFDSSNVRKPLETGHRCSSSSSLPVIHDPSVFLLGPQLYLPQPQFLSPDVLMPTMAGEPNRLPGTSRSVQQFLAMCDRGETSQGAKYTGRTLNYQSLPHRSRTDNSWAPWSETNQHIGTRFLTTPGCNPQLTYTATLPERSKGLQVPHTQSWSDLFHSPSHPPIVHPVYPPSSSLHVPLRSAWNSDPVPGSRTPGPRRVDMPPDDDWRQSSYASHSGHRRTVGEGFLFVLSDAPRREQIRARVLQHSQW
Chain of UniProt O00487 (O00487 whole entry): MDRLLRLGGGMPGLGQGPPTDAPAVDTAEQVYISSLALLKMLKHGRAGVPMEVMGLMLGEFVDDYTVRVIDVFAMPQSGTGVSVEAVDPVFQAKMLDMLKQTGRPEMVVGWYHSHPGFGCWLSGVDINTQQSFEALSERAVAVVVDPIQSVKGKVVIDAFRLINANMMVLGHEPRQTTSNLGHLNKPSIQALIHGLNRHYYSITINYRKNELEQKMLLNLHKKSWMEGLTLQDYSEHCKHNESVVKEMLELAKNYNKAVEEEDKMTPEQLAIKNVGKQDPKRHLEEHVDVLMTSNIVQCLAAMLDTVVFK
Chain of USP7 (Q93009 whole entry, looked up): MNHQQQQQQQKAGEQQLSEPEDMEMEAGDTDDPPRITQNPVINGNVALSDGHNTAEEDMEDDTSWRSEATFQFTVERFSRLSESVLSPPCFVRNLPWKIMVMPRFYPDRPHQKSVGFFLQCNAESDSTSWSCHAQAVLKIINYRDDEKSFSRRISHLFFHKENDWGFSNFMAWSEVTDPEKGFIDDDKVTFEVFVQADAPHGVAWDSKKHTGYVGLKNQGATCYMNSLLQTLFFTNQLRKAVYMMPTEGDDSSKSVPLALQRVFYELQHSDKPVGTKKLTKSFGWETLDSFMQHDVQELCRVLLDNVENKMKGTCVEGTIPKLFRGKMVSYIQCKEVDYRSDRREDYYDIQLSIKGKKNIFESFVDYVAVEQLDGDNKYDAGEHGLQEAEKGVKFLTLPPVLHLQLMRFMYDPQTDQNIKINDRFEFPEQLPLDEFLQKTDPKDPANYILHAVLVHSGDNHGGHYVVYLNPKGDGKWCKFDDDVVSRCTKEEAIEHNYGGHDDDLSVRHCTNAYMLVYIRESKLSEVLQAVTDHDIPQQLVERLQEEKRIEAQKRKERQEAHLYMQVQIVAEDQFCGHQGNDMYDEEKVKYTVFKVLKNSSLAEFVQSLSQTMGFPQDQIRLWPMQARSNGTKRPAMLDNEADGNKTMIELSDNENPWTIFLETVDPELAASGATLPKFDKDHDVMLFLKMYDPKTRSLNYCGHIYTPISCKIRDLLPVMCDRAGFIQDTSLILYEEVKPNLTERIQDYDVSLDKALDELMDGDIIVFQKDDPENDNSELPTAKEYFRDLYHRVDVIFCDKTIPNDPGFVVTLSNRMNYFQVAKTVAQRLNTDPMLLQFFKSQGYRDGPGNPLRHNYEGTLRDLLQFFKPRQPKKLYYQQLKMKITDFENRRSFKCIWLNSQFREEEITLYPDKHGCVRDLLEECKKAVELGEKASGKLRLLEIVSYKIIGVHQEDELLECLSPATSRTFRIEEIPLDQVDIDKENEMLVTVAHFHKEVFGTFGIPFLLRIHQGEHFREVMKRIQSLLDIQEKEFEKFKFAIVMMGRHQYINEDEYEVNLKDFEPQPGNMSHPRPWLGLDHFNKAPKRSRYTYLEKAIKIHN
Chain of USP46 (P62068 whole entry): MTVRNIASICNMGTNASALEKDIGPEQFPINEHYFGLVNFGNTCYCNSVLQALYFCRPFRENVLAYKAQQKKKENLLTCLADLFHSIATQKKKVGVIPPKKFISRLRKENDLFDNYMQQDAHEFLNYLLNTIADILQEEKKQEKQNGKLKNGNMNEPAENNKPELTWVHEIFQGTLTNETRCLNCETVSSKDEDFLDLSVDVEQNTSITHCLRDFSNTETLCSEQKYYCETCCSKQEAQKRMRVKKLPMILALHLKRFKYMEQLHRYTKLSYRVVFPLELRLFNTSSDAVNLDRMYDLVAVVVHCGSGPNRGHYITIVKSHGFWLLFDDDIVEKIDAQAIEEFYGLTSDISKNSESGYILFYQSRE

O=C(CCl)N1CCOC2(CCC2)C1
inactive: USP42 0.183 | USP46 0.171 | USP47 -0.386 | USP48 -0.474 | USP5 0.109 | USP54 -0.395 | USP7 0.0903 | USP8 -0.347 | USP9X 0.105 | UniProt O00487 -0.0639
